Where “and” joins values, the source holds several entries; their conditions need not be identical. Identical values can stand only once. In all, about 5,500 compounds went through this assay and about 2,000 (36%) were called active. Roughly 18% stayed inconclusive and do not appear here. Rule as the data show it: active = normalized growth mostly below about 0.91 (no sharp cut-off); inconclusive = no clear call, values can overlap the other calls; inactive = mostly above about 0.92. The list shows a part of the results.
Experiment: chemical genetic growth profiling, strain panel (AID 1159580);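 also: tested at 20 µM; growth read once vehicle control cultures reached saturation at 30 °C; 1 = growth at the plate median or of vehicle wells; lower values mean less growth of the strain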
Settings: growth OD

Measured: normalized growth

CN1C(C(=O)Nc2ccccn2)=C(O)c2ccccc2S1(=O)=O
inactive: S. cerevisiae deletion strains, locus YKL009W, strain mrt4, hits give low values 0.963 | S. cerevisiae deletion strains, locus YKL085W, strain MDH1 (second series), hits give low values 0.935 | S. cerevisiae deletion strains, locus YKL085W, strain MDH1, hits give low values 0.935 | S. cerevisiae deletion strains, locus YKL160W, strain elf1, hits give low values 0.933 | S. cerevisiae deletion strains, locus YKL190W, strain CNB1, hits give low values 1.01 | S. cerevisiae deletion strains, locus YKR001C, strain vps1, hits give low values 0.969 | S. cerevisiae deletion strains, locus YKR026C, strain gcn3, hits give low values 0.958 | S. cerevisiae deletion strains, locus YKR091W, strain srl3, hits give low values 0.968 | S. cerevisiae deletion strains, locus YLL001W, strain dnm1, hits give low values 0.963 | S. cerevisiae deletion strains, locus YLL041C, strain sdh2, hits give low values 0.953 | S. cerevisiae deletion strains, locus YLR027C, strain aat2, hits give low values 0.932 | S. cerevisiae deletion strains, locus YLR039C, strain RIC1, hits give low values 0.984 | S. cerevisiae deletion strains, locus YLR058C, strain SHM2, hits give low values 0.982 | S. cerevisiae deletion strains, locus YLR102C, strain apc9, hits give low values 0.946 | S. cerevisiae deletion strains, locus YLR113W, strain HOG1, hits give low values 0.934 | S. cerevisiae deletion strains, locus YLR221C, strain rsa3, hits give low values 0.925 | S. cerevisiae deletion strains, locus YLR258W, strain gsy2, hits give low values 0.95 | S. cerevisiae deletion strains, locus YLR262C, strain YPT6 (second series), hits give low values 0.919 | S. cerevisiae deletion strains, locus YLR262C, strain YPT6, hits give low values 0.998 | S. cerevisiae deletion strains, locus YLR268W, strain sec22, hits give low values 0.921 | S. cerevisiae deletion strains, locus YLR320W, strain mms22, hits give low values 0.881 | S. cerevisiae deletion strains, locus YLR330W, strain CHS5, hits give low values 0.967 | S. cerevisiae deletion strains, locus YLR342W, strain FKS1 (second series), hits give low values 0.94 | S. cerevisiae deletion strains, locus YLR342W, strain FKS1, hits give low values 0.931 | S. cerevisiae deletion strains, locus YLR357W, strain rsc2, hits give low values 1 | S. cerevisiae deletion strains, locus YLR370C, strain arc18, hits give low values 0.985 | S. cerevisiae deletion strains, locus YLR371W, strain rom2, hits give low values 0.95 | S. cerevisiae deletion strains, locus YLR384C, strain iki3, hits give low values 0.961 | S. cerevisiae deletion strains, locus YLR418C, strain cdc73, hits give low values 0.905 | S. cerevisiae deletion strains, locus YML016C, strain PPZ1, hits give low values 0.965 | S. cerevisiae deletion strains, locus YML032C, strain rad52, hits give low values 0.954 | S. cerevisiae deletion strains, locus YML120C, strain ndi1, hits give low values 0.95 | S. cerevisiae deletion strains, locus YML124C, strain tub3, hits give low values 0.95 | S. cerevisiae deletion strains, locus YMR058W, strain fet3, hits give low values 0.961 | S. cerevisiae deletion strains, locus YMR078C, strain ctf18, hits give low values 0.926 | S. cerevisiae deletion strains, locus YMR125W, strain sto1, hits give low values 0.985 | S. cerevisiae deletion strains, locus YMR129W, hits give low values 0.935 | S. cerevisiae deletion strains, locus YMR223W, strain ubp8, hits give low values 0.97 | S. cerevisiae deletion strains, locus YMR231W, strain pep5, hits give low values 0.97 | S. cerevisiae deletion strains, locus YMR263W, strain SAP30, hits give low values 0.996 | S. cerevisiae deletion strains, locus YMR307W, strain GAS1, hits give low values 0.836 and 1 | S. cerevisiae deletion strains, locus YNL067W, strain RPL9B, hits give low values 1 | S. cerevisiae deletion strains, locus YNL128W, strain TEP1, hits give low values 1.02 | S. cerevisiae deletion strains, locus YNL153C, strain GIM3, hits give low values 0.984 | S. cerevisiae deletion strains, locus YNL175C, strain NOP13, hits give low values 0.971 | S. cerevisiae deletion strains, locus YNL183C, strain NPR1, hits give low values 0.919 | S. cerevisiae deletion strains, locus YNL197C, strain WHI3, hits give low values 0.97 | S. cerevisiae deletion strains, locus YNL209W, strain ssb2, hits give low values 0.982 | S. cerevisiae deletion strains, locus YNL224C, strain SQS1, hits give low values 0.968 | S. cerevisiae deletion strains, locus YNL233W, strain BNI4, hits give low values 0.993 | S. cerevisiae deletion strains, locus YNL250W, strain rad50, hits give low values 0.923 | S. cerevisiae deletion strains, locus YNL298W, strain CLA4, hits give low values 0.935 | S. cerevisiae deletion strains, locus YNL322C, strain KRE1 (second series), hits give low values 0.943 | S. cerevisiae deletion strains, locus YNL322C, strain KRE1, hits give low values 0.973 and 1 | S. cerevisiae deletion strains, locus YNR049C, strain mso1, hits give low values 0.964 | S. cerevisiae deletion strains, locus YNR052C, strain pop2, hits give low values 0.965 | S. cerevisiae deletion strains, locus YOL006C, strain TOP1, hits give low values 0.999 | S. cerevisiae deletion strains, locus YOL012C, strain htz1 0.613 | S. cerevisiae deletion strains, locus YOL147C, strain pex11, hits give low values 0.944 | S. cerevisiae deletion strains, locus YOR001W, strain rrp6, hits give low values 0.92 | S. cerevisiae deletion strains, locus YOR061W, strain CKA2, hits give low values 0.976 | S. cerevisiae deletion strains, locus YOR069W, strain VPS5, hits give low values 0.966 | S. cerevisiae deletion strains, locus YOR070C, strain gyp1, hits give low values 0.973 | S. cerevisiae deletion strains, locus YOR080W, strain dia2, hits give low values 0.978 | S. cerevisiae deletion strains, locus YOR083W, strain WHI5 (second series), hits give low values 0.99 | S. cerevisiae deletion strains, locus YOR083W, strain WHI5, hits give low values 0.946 | S. cerevisiae deletion strains, locus YOR106W, strain vam3, hits give low values 0.965 | S. cerevisiae deletion strains, locus YOR136W, strain idh2, hits give low values 0.988 | S. cerevisiae deletion strains, locus YOR144C, strain elg1, hits give low values 0.953 | S. cerevisiae deletion strains, locus YOR184W, strain ser1, hits give low values 0.961 | S. cerevisiae deletion strains, locus YOR231W, strain MKK1, hits give low values 0.945 | S. cerevisiae deletion strains, locus YOR265W, strain rbl2, hits give low values 0.967 | S. cerevisiae deletion strains, locus YOR270C, strain vph1, hits give low values 0.954 | S. cerevisiae deletion strains, locus YOR290C, strain snf2, hits give low values 0.971 | S. cerevisiae deletion strains, locus YOR316C, strain cot1, hits give low values 0.95 | S. cerevisiae deletion strains, locus YPL051W, strain arl3, hits give low values 0.961 | S. cerevisiae deletion strains, locus YPL055C, strain LGE1, hits give low values 0.987 | S. cerevisiae deletion strains, locus YPL078C, strain atp4, hits give low values 0.95 | S. cerevisiae deletion strains, locus YPL106C, strain sse1, hits give low values 0.989 | S. cerevisiae deletion strains, locus YPL240C, strain hsp82, hits give low values 0.953 | S. cerevisiae deletion strains, locus YPL241C, strain CIN2, hits give low values 0.967 | S. cerevisiae deletion strains, locus YPL256C, strain CLN2, hits give low values 0.907 | S. cerevisiae deletion strains, locus YPR119W, strain clb2, hits give low values 0.931 | S. cerevisiae deletion strains, locus YPR141C, strain kar3, hits give low values 0.923 | S. cerevisiae deletion strains, locus YPR167C, strain met16, hits give low values 0.962 | S. cerevisiae deletion strains, strain wtn01, hits give low values 0.961 | S. cerevisiae strains, strain wild type, hits give low values 0.984
active: S. cerevisiae deletion strains, locus YKL068W, hits give low values 0.925 | S. cerevisiae deletion strains, locus YLL026W, hits give low values 0.93 | S. cerevisiae deletion strains, locus YMR205C, strain PFK2, hits give low values 0.781 | S. cerevisiae deletion strains, locus YNL071W, strain lat1, hits give low values 0.786 | S. cerevisiae deletion strains, locus YNL248C, strain rpa49, hits give low values 1.26 [resistant] | S. cerevisiae deletion strains, locus YNL271C, strain bni1, hits give low values 0.911 | S. cerevisiae deletion strains, locus YNL307C, strain MCK1, hits give low values 0.82 | S. cerevisiae deletion strains, locus YPR163C, strain tif3, hits give low values 0.885

Source: PubChem BioAssay AID1159580 (chemical genetic matrix, 2015)
